Bioassay records as filed in PubChem BioAssay.
Methyltransferases – Primary Screen for Target Class Profiling of Small Molecule Inhibitors of Methyltransferases | purified enzyme, MTase-Glo SAH luminescence; hits give low values | calls only at 40 µM | 25,000 compounds, 3.9% hits; call rule not given here
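Each enzyme was assayed with SAM and its substrate. SAH formation detected by MTase-Glo luminescence; single-point 40 uM screen[…].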
MTase-Glo counter – Counterscreen for Target Class Profiling of Small Molecule Inhibitors of Methyltransferases | MTase-Glo coupled enzymes, SAH conversion luminescence, no MTase | 180 compounds, 6% hits | shares compounds with Methyltransferases | Potency, µM (highest dose often 57.3 µM), inactives show at the top dose activity change, negative = inhibition, actives largely listed as inhibitors | AID 1745851, 2022; active = well fitted inhibition curve with a large enough effect; also: potency is read from the fitted curve at half-maximal effect
Starred values were filed as active, the others as inactive; i = inactive; + = active, no number; [ ] = remark or other dose. Shown is part of a subset that was picked to be rich in hits. % is scaled to controls: 0 for no effect and ±100 for the full control effect.

SMILES	Methyltransferases	others
CC(C)CCNC(=O)C1(C)Cn2nc(C(=O)NCc3ccc(OC(C)C)cc3)cc2C(=O)N1C (stereo not drawn)	i
COC(=O)N1CCN(Cc2cccc(NC(=O)Nc3ccc(C)nc3)c2F)CC1	i
CCCC1c2cccn2CCN1C(=O)Nc1ccc(C)cc1C (stereo not drawn)	i
COc1ccc(NC(=O)C(C)(C)Oc2nn(CC3CC3)c3ccc(CN4CCCC4)cc23)cc1	+	MTase-Glo counter=5%
CCNc1nc2c(ncn2[C@H]2C[C@H](O)[C@@H](CO)O2)c(=O)[nH]1	i
Nc1nc(NCc2ccc(Cl)cc2Cl)cc(C2CC(O)C2)n1 (stereo not drawn)	+	MTase-Glo counter=-3%
CC(C)CCNC(=O)N1c2ccccc2CC1c1noc(C2CCOCC2)n1 (stereo not drawn)	i
O=C(NC1CCc2nnc(C3CC3)n2CC1)c1cnco1 (stereo not drawn)	i
COC(=O)C1=CO[C@@H](O[C@@H]2O[C@H](CO[C@@H]3O[C@H](COC(=O)/C=C/c4ccc(O)cc4)[C@@H](O)[C@H](O)[C@H]3O)[C@@H](O)[C@H](O)[C@H]2O)[C@@H]2C(CO)=CC[C@H]12	i
CN(C)CCNC(=O)c1ccnc(-c2nnc3ccc(N(C)c4ccccc4)nn23)c1	+	MTase-Glo counter=-7%[85.7 µM]
N#Cc1ccc(-c2ccc(S(=O)(=O)Nc3cccc(N)n3)cc2)cc1	i
CN(C)[C@@H]1CN(C(=O)c2cc3ccccc3[nH]2)CC[C@@H]1CO	i
CCCn1c(=O)c2ccc(Cl)cc2n2c(=O)n(CC(=O)NCc3ccccc3Cl)nc12	i
COC(=O)c1cc(OC)cc(OC)c1C(=O)c1c(OC)cc2c(c1O)C1CCCC(C)(O2)O1 (stereo not drawn)	i
Cc1ccc(C(=O)Cn2nc3n(CCc4ccccc4)c(=O)c4ccccc4n3c2=O)cc1	i
Cc1cnc(Nc2ccc(F)cc2Cl)nc1-c1c[nH]c(C(=O)NC(CO)c2cccc(Cl)c2)c1 (stereo not drawn)	i
C[C@@H]1CCC2C(C)(C)[C@H](O)CC[C@]2(C)[C@@]12Cc1c(O)cc3c(c1O2)CN([C@@H](CCC(=O)O)C(=O)O)C3=O (stereo partly drawn)	i
C=C1C(=O)O[C@@H]2/C=C(/C)CC3C=C(C[C@H](OC(=O)/C(C)=C\C)[C@@H]12)C(=O)O3 (stereo partly drawn)	i
O=C(CCn1ccc2cc(S(=O)(=O)N3CCCCC3)ccc21)NCCc1cccs1	i
Cc1nc(CCNc2cc(C3CC(O)C3)nc(N)n2)nc2c1CCC2 (stereo not drawn)	i
CCCNc1cc(N2CCC(CCC(=O)NCCN3CCCCCC3)CC2)ncn1	+	MTase-Glo counter=1%
COc1ccc(CNc2nc3c(-c4ccccc4)nnn3c3ccccc23)cc1	i
Cc1ccccc1CN1C(=O)c2nc3ccccc3n2CC1(C)C(=O)NC1CCC(C)CC1 (stereo not drawn)	i
Cc1ccc(CNC(=O)N2CCn3cccc3C2Cc2ccccc2)cc1 (stereo not drawn)	i
Cn1cc(CN2CCCC(COc3ccccc3C(=O)N3CCCCC3)C2)c2ccccc21 (stereo not drawn)	+	MTase-Glo counter=-2%
SMILES	Methyltransferases	others
O=C(Cn1nc2nc(Nc3ccc(F)cc3)ccn2c1=O)NC1CCCC1	i
CC1(C)CC[C@]2(C(=O)O[C@@H]3O[C@H](CO)[C@@H](O)[C@H](O)[C@H]3O)CC[C@]3(C)C(=CCC4[C@@]5(C)C[C@@H](O)[C@H](O)C(C)(C)C5[C@H](O)C[C@]43C)[C@@H]2[C@@H]1O (stereo partly drawn)	i
Cc1cc2c(cc3n2CC(C)(C(=O)NC2CCCCCC2)N(CCc2ccccc2)C3=O)o1 (stereo not drawn)	i
O=S(=O)(NC1CCNCC1)c1cc(S(=O)(=O)c2ccccc2)ccc1C(F)(F)F	i
CC1=CC(=O)CC(C)(C)C1/C=C/C(C)O[C@@H]1O[C@H](CO)[C@@H](O)[C@H](O)[C@H]1O[C@@H]1OC[C@](O)(CO)[C@H]1O (stereo partly drawn)	i
Cc1c(NC(=O)c2ccc(C(C)(C)C)cc2)cccc1-c1cn(C)c(=O)c(Nc2ccc(C(=O)N3CCOCC3)cc2)n1	i
